Structures are written as SMILES. Where “and” joins values, the source holds several entries; their conditions need not be identical. Identical values can stand only once. Some compounds were tested as several samples or in several runs, with calls that do not always agree. Calls of active or inactive are those of the source. Rule for the calls: active = hit-call score of the fitted dose curve at least 0.9, where 1 is the maximum; inactive = score below 0.9.

Read-out in assay [1]: Macrophage colony-stimulating factor (MCSF), CSF1 (gene 1435)
Put plainly: BSK_hDFCGF_MCSF: BioMAP Diversity Plus: hDFCGF Assay for Macrophage colony-stimulating factor (MCSF) Biomarker Activity (AID 2283060). To be noted: primary human foreskin fibroblasts; actives raise or lower the signal. The method, boiled down:
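Human foreskin primary fibroblasts were treated with test chemical for 24 h, and M-CSF was then measured by ELISA. Data were fitted bidirectionally against DMSO as the negative control and activity baseline.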

The nature of assay [2]: BSK_hDFCGF_SRB: Viability Assessment in the BioMAP Diversity Plus: hDFCGF Assay (AID 2283061).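 Note: cells exposed to compound for 24 h before the read.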 Particulars: primary human foreskin fibroblasts. A digest of the protocol:
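Human foreskin primary fibroblasts were treated with compound and assessed 24 h after dosing. Total protein was measured by sulforhodamine B staining (0.1% SRB after 10% TCA fixation, 560 nm read) as a cytotoxicity marker, with bidirectional fitting against DMSO baseline.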

Read-out in assay [3]: TIMP metallopeptidase inhibitor 1 (TIMP1), TIMP1 (gene 7076)
The assay is described as follows: BSK_hDFCGF_TIMP1: BioMAP Diversity Plus: hDFCGF Assay for TIMP metallopeptidase inhibitor 1 (TIMP1) Biomarker Activity (AID 2283062). Particulars: primary human foreskin fibroblasts; actives raise or lower the signal. A digest of the protocol: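 Primary human foreskin fibroblasts in the hDFCGF system were dosed with compound for 24 h, then TIMP-1 was measured by ELISA. Activity was fitted bidirectionally relative to DMSO control; parallel SRB staining assessed cytotoxicity.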

Read-out in assay [4]: Monokine induced gamma interferon (MIG), CXCL9 (gene 4283)
The assay is described as follows: BSK_hDFCGF_MIG: BioMAP Diversity Plus: hDFCGF Assay for Monokine induced gamma interferon (MIG) Biomarker Activity (AID 2283063). Particulars: primary human foreskin fibroblasts; actives raise or lower the signal. A digest of the protocol: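 ELISA read-out of MIG from primary human dermal fibroblasts 24 h post-dosing. Gain or loss of signal fitted bidirectionally, DMSO as baseline.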

Read-out in assay [5]: Matrix Metallopeptidase 1 (MMP1), MMP1 (gene 4312)
The assay is described as follows: BSK_hDFCGF_MMP1: BioMAP Diversity Plus: hDFCGF Assay for Matrix Metallopeptidase 1 (MMP1) Biomarker Activity (AID 2283064). To be noted: primary human foreskin fibroblasts; actives raise or lower the signal. The method, boiled down: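 hDFCGF primary fibroblasts (human foreskin); chemical added; 24 h; MMP1 by ELISA; bidirectional fit vs DMSO.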

Read-out in assay [6]: Vascular cell adhesion molecule 1 (VCAM1), VCAM1 (gene 7412)
The assay is described as follows: BSK_hDFCGF_VCAM1: BioMAP Diversity Plus: hDFCGF Assay for Vascular cell adhesion molecule 1 (VCAM1) Biomarker Activity (AID 2283065).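 For AC50: VCAM-1 protein level quantified by ELISA after 24 h chemical exposure.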 To be noted: primary human foreskin fibroblasts; actives raise or lower the signal. The method, boiled down:
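Primary human foreskin fibroblasts (hDFCGF system) were dosed with chemical and VCAM-1 was measured by ELISA 24 h later. Bidirectional curve fitting used DMSO as negative control and activity baseline.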

Read-out in assay [7]: Plasminogen activator inhibitor-1 (PAI1), SERPINE1 (gene 5054)
Put plainly: BSK_hDFCGF_PAI1: BioMAP Diversity Plus: hDFCGF Assay for Plasminogen activator inhibitor-1 (PAI1) Biomarker Activity (AID 2283066). To be noted: primary human foreskin fibroblasts; actives raise or lower the signal. A digest of the protocol:
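PAI-1 levels, determined by ELISA, served as the endpoint in human foreskin fibroblast cultures exposed to compound for 24 h, with DMSO as baseline.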

Read-out in assay [8]: Intercellular Adhesion Molecule 1 (ICAM1), ICAM1 (gene 3383)
Put plainly: BSK_KF3CT_ICAM1: BioMAP Diversity Plus: KF3CT Assay for Intercellular Adhesion Molecule 1 (ICAM1) Biomarker Activity (AID 2283067). To be noted: primary human keratinocytes with fibroblasts; actives raise or lower the signal. A digest of the protocol: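 Human keratinocyte plus foreskin fibroblast primary co-culture was exposed to chemical for 24 h. ICAM-1 was then quantified by ELISA, and the data were fit bidirectionally against DMSO as the negative control and baseline.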

Read-out in assay [9]: Interferon-gamma inducible Protein 10 (IP10), CXCL10 (gene 3627)
Put plainly: BSK_KF3CT_IP10: BioMAP Diversity Plus: KF3CT Assay for Interferon-gamma inducible Protein 10 (IP10) Biomarker Activity (AID 2283068). Particulars: primary human keratinocytes with fibroblasts; actives raise or lower the signal. A digest of the protocol: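 ELISA read-out of IP-10 after 24 h chemical dosing of human skin primary co-culture (keratinocytes, foreskin fibroblasts). Gain or loss of signal relative to DMSO, bidirectional curve fit.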

The nature of assay [10]: BSK_KF3CT_SRB: Viability Assessment in the BioMAP Diversity Plus: KF3CT Assay (AID 2283069).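 Note: fitted for both signal gain and loss against DMSO baseline.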 To be noted: primary human keratinocytes with fibroblasts. A digest of the protocol: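 Keratinocytes co-cultured with foreskin fibroblasts (human primary); chemical added, 24 h; fix 10% TCA, stain 0.1% SRB, A560. Bidirectional fit vs DMSO.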
Read-out in assay [11]: Interleukin-1 alpha (IL1a), IL1A (gene 3552)
The assay is described as follows: BSK_KF3CT_IL1a: BioMAP Diversity Plus: KF3CT Assay for Interleukin-1 alpha (IL1a) Biomarker Activity (AID 2283070). Particulars: primary human keratinocytes with fibroblasts; actives raise or lower the signal. A digest of the protocol: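 Chemicals were dosed onto co-cultured human keratinocytes and foreskin fibroblasts, IL-1a was quantified by ELISA at 24 h, and activity was fitted in both directions relative to DMSO controls.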

Read-out in assay [12]: TIMP metallopeptidase inhibitor 2 (TIMP2), TIMP2 (gene 7077)
Put plainly: BSK_KF3CT_TIMP2: BioMAP Diversity Plus: KF3CT Assay for TIMP metallopeptidase inhibitor 2 (TIMP2) Biomarker Activity (AID 2283071). Particulars: primary human keratinocytes with fibroblasts; actives raise or lower the signal. The method, boiled down:
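Keratinocyte–fibroblast co-culture, 24 h exposure; TIMP-2 ELISA, DMSO-normalised bidirectional fit. Parallel SRB (0.1%, TCA-fixed, 560 nm) total-protein staining gauges cytotoxicity.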

Read-out in assay [13]: Transforming growth factor beta 1 (TGFb1), TGFB1 (gene 7040)
The assay is described as follows: BSK_KF3CT_TGFb1: BioMAP Diversity Plus: KF3CT Assay for Transforming growth factor beta 1 (TGFb1) Biomarker Activity (AID 2283072). To be noted: primary human keratinocytes with fibroblasts; actives raise or lower the signal. The method, boiled down: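 Signal changes in either direction, relative to DMSO, define activity here. TGF-b1 is read by ELISA from a human keratinocyte-fibroblast co-culture 24 h post-dose.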

Read-out in assay [14]: C-C motif chemokine 2 (Homo sapiens) (UniProt P13500)
Put plainly: BSK_KF3CT_MCP1: BioMAP Diversity Plus: KF3CT Assay for Monocyte Chemoattractant Protein 1 (MCP1/CCL2) Biomarker Activity (AID 2283073). To be noted: primary human keratinocytes with fibroblasts; actives raise or lower the signal. The method, boiled down: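 Human keratinocyte plus foreskin fibroblast primary co-culture exposed to chemical for 24 h. MCP-1 levels measured by ELISA. Bidirectional curve fitting relative to DMSO negative control as baseline.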

Read-out in assay [15]: Matrix Metallopeptidase 9 (MMP9), MMP9 (gene 4318)
Put plainly: BSK_KF3CT_MMP9: BioMAP Diversity Plus: KF3CT Assay for Matrix Metallopeptidase 9 (MMP9) Biomarker Activity (AID 2283074).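 For AC50: MMP9 protein level quantified by ELISA in the co-culture.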 To be noted: primary human keratinocytes with fibroblasts; actives raise or lower the signal. The method, boiled down:
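Human keratinocyte/foreskin fibroblast co-culture; compound added; 24 h; MMP-9 by ELISA; bidirectional fit vs DMSO baseline.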

Read-out in a further assay: CD40, CD40 (gene 958)
Put plainly: BSK_LPS_CD40: BioMAP Diversity Plus: LPS Assay for CD40 Biomarker Activity (AID 2283076). Particulars: primary human HUVEC with PBMC; actives raise or lower the signal. The method, boiled down:
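Primary human umbilical vein endothelial cells co-cultured with peripheral blood mononuclear cells, LPS-stimulated, were dosed with chemical and read 24 h later. CD40 levels were measured by ELISA and fitted bidirectionally against DMSO as negative control and baseline.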

Read-out in assay [16]: E-selectin (Homo sapiens) (UniProt P16581)
Put plainly: BSK_LPS_Eselectin: BioMAP Diversity Plus: LPS Assay for Eselectin Biomarker Activity (AID 2283077). To be noted: primary human HUVEC with PBMC; actives raise or lower the signal. A digest of the protocol:
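Human umbilical vein endothelial cells co-cultured with peripheral blood mononuclear cells under LPS stimulation; E-selectin measured by ELISA 24 h after chemical dosing. Activity fitted bidirectionally against DMSO as negative control and baseline.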

Read-out in assay [17]: Interleukin-8 (IL8), CXCL8 (gene 3576)
The assay is described as follows: BSK_LPS_IL8: BioMAP Diversity Plus: LPS Assay for Interleukin-8 (IL8) Biomarker Activity (AID 2283078). Particulars: primary human HUVEC with PBMC; actives raise or lower the signal. A digest of the protocol:
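Human umbilical vein endothelial cells co-cultured with PBMC were stimulated with LPS; IL-8 levels were measured by ELISA 24 h after chemical dosing. Activity was fitted bidirectionally against DMSO as negative control and baseline.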

Assay [18] can be described thus: BSK_LPS_SRB: Viability Assessment in the BioMAP Diversity Plus: LPS Assay (AID 2283079).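 Note: total protein by sulforhodamine B absorbance as a cytotoxicity measure; measured one day after compound addition; fitted in both directions against DMSO so loss or gain of signal counts.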 To be noted: primary human HUVEC with PBMC. The method, boiled down: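 Human umbilical vein endothelial cells co-cultured with PBMC (LPS system) were dosed for 24 h. Total protein was stained with 0.1% sulforhodamine B after 10% TCA fixation, read at 560 nm, and fitted bidirectionally against DMSO baseline.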

Read-out in assay [19]: urokinase plasminogen activator (uPA), PLAU (gene 5328)
The assay is described as follows: BSK_KF3CT_uPA: BioMAP Diversity Plus: KF3CT Assay for urokinase plasminogen activator (uPA) Biomarker Activity (AID 2283075). To be noted: primary human keratinocytes with fibroblasts; actives raise or lower the signal. The method, boiled down:
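ELISA readout of uPA, analyzed for signal gain or loss relative to DMSO, from a human primary keratinocyte–foreskin fibroblast co-culture measured 24 h after chemical treatment.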

E-selectin (Homo sapiens), sequence (P16581 whole entry, looked up): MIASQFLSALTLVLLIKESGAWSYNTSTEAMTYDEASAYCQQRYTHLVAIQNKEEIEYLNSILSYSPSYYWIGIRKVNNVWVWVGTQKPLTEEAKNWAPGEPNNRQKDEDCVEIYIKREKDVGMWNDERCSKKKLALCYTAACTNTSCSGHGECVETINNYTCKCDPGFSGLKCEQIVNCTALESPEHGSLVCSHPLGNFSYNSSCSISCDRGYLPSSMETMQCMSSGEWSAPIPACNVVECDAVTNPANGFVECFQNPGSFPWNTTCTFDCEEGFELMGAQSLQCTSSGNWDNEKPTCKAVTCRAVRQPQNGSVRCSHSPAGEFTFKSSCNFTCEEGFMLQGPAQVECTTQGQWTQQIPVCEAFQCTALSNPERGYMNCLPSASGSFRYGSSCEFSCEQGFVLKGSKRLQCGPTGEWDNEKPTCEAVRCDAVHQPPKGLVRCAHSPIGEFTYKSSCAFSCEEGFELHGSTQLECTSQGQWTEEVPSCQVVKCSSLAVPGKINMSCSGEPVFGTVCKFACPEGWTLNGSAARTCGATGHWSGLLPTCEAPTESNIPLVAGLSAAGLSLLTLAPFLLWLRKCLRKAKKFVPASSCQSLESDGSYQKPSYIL

On to `Cc1ccc2c(c1N)C(=O)c1ccccc1C2=O`, for which the result in [1], in assay [2], in assay [3], in assay [4], in assay [5] and in assay [6] was inactive. Moreover, the result in assay [7], in assay [8], in assay [9], in assay [10], in [11] and in assay [13] was inactive. For the same compound, the outcome in [14] was “inactive”; in [15], “inactive”; with CD40, CD40 (gene 958), “inactive”; in assay [16] it was “inactive”; in assay [17], “inactive”; in [18], “inactive”. Moreover, the AC50 (usually the midpoint of the concentration-response curve, whichever way the signal moves) in [12] was 6.86 µM (active).

Regarding `OCC(F)(F)OC(F)(F)C(F)(F)OC(F)(F)C(F)(F)OC(F)(F)CO`, the AC50 in assay [1] is 14 µM (active); in assay [2], 5.95 µM (active); in [4], 16.8 µM (active) and 23.2 µM (active); in [5], 10.5 µM (active) and 8.39 µM (active); in [6], 13.4 µM (active) and 8.26 µM (active); with CD40, CD40 (gene 958) it was 7.62 µM (active). Also, the AC50 in assay [18] is 30 µM (active). Further, the result in assay [1], in [2], in [3], in assay [7], in assay [8] and in [9] was inactive. Further, the result in assay [10], in assay [11], in [12], in assay [14], in assay [15] and in assay [19] was inactive. In addition, the outcome in the assay with CD40, CD40 (gene 958) was “inactive”; in [16], “inactive”; in [17] it was “inactive”; in assay [18], “inactive”.

Take `CCCN(CCC)c1c([N+](=O)[O-])cc(C(C)C)cc1[N+](=O)[O-]`: the AC50 was 6.75 µM (active) in assay [1]; 13.9 µM (active) in assay [2]; 9.44 µM (active) in assay [4]; 14.3 µM (active) in assay [6]; 20 µM (active) in assay [7]; 14.6 µM (active) in [15]. The AC50 is 31 µM (active) with CD40, CD40 (gene 958); 30.8 µM (active) in assay [16]; 31.9 µM (active) in assay [17]; 31.2 µM (active) in assay [18]. The result in [3], in assay [5], in assay [8], in [9], in [10] and in assay [11] was inactive. Moreover, the outcome in assay [12], in assay [13], in [14] and in [19] was inactive.

These data come from PubChem BioAssay (EPA / NIEHS).
